Measurements from PubChem BioAssay (NCATS).
Records with an inconclusive call do not appear. Values without a mark were called inactive. The source made the active and inactive calls. The call rests on the fitted dose curve; in most records, active means well fitted inhibition curve with a large enough effect; inconclusive means small, poorly fitted or top-dose-only effect; inactive means flat fitted curve, though single readings scatter.

test system: HEK293; experiment: Cytotoxic Profiling of Annotated Libraries Using Quantitative High-Throughput Screening (AID 1296008); conditions: Five cell lines viability, CellTiter-Glo ATP luminescence, 48-72 h; max response: hits give low values; further: nearly all actives have a fitted effect of over 60% in size
Summary of the method: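 Cells exposed to compounds for 48 or 72 hr at 37 degrees Celsius. Viability read as ATP-coupled luminescence with CellTiter-Glo after 10 min at room temperature.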
On the % scale 0 is the no-effect control and ±100 the full control effect; potency means the concentration at half of the fitted maximal effect.

| SMILES | Potency | max response |
| --- | --- | --- |
| Cc1cc(C(=O)Nc2cc(Nc3ccc4c(/C=C/c5ccccn5)n[nH]c4c3)ccc2F)n(C)n1 | 11.6 µM (active) |  |
| CC1CCC/C=C/C(=O)c2c(O)cc(O)cc2CC(=O)O1 (stereo not drawn) | 4.11 µM (active) |  |
| Nc1ncnc2c1nc(Cl)n2C1OC2COP(=O)(O)OC2C1O (stereo not drawn) | 1.64 µM (active) |  |
| C=C1C(=O)O[C@@H]2[C@H]1CC(=O)[C@H](C)[C@@](O)(C(=O)/C=C/C)[C@H]2OC(=O)C(C)CC (stereo partly drawn) | 2.86 µM (active) |  |
| CN1CCN(C2CCN(C(=O)Nc3cc(Oc4ccc(NC(=O)C5(C(=O)Nc6ccc(F)cc6)CC5)c(F)c4)ccn3)CC2)CC1 | 13 µM (active) |  |
| O=C(NO)c1cnc(N2CCN(S(=O)(=O)c3ccc4ccccc4c3)CC2)nc1 |  | -106% |
| C=C1CC2OC(=O)C(=C)C2C(OC(=O)/C(C)=C\C)CC2(C)OC1=CC2=O (stereo not drawn) | 2.86 µM (active) |  |
| Cc1cc(Nc2nc(-c3ccccc3)nc3ccccc23)n[nH]1 | 7.31 µM (active) |  |
| COc1cc(C(N)=O)nc(-c2ccccn2)c1O |  | -3.89% |
| C#CC(=O)N(c1ccc(OC)cc1OC)C(C(=O)NCC(=O)OCC)c1cccs1 (stereo not drawn) | 0.259 µM (active) |  |
| CC(=O)OC(C)(C)/C=C/C(=O)C(C)(O)C1C(O)CC2(C)C3CC=C(C(C)(C)C(=O)O)C(CC(=O)O)C3(C)C(=O)CC12C (stereo not drawn) |  | -1.12% |
| Cc1noc(-c2ccc(-c3ccc(CC(=O)O)cc3)cc2)c1NC(=O)O[C@H](C)c1ccccc1Cl |  | -3.72% |
| c1ccc(-c2ccc(CNc3nc(-c4ccccn4)nnc3-c3ccccc3)cc2)cc1 | 5.17 µM (active) |  |
| Cn1nc(-c2ccc(C(F)(F)F)cc2)nc2c(=O)n(C)c(=O)nc1-2 | 6.51 µM (active) |  |
| CNC(=O)[C@@H](c1ccccc1)N1CCc2cc(OC)c(OC)cc2[C@@H]1CCc1ccc(C(F)(F)F)cc1 | 16.4 µM (active) |  |
| Cc1cccc(-c2[nH]ncc2-c2ccnc3ccccc23)n1 |  | -23.7% |
| Cc1[nH]c(/C=C2\C(=O)Nc3ccc(S(=O)(=O)N(C)c4cccc(Cl)c4)cc32)c(C)c1C(=O)N1CCN(C)CC1 | 6.51 µM (active) |  |
| N#Cc1ccc(O[C@@H]2c3ccccc3C[C@H]2N2CCC[C@@H](N)C2)c(Cl)c1 | 20.6 µM (active) |  |
| O=C(Nc1cccnn1)N1CCN(c2nccc(-c3ccc(F)c(F)c3)n2)CC1 |  | -4.09% |

| SMILES | Potency | max response |
| --- | --- | --- |
| C=C1C(=O)O[C@@H]2C(OC(=O)/C(C)=C\C)/C(C)=C\C(=O)/C=C(\C)C[C@H](O)[C@@H]12 (stereo partly drawn) | 2.55 µM (active) |  |
| Cc1[nH]c2ccc(F)cc2c1-c1nc2c3cccnc3c3ncccc3c2[nH]1 | 4.61 µM (active) |  |
| O=S(=O)(Nc1cc(Cl)c(Oc2cnc3ccccc3c2)c(Cl)c1)c1ccc(Cl)cc1Cl |  | -18.7% |
| COC1CC(O[C@H]2CC[C@]3(C)C4CC[C@@]5(C)C(=O)[C@]4(CC[C@@H]3C2)CC[C@@H]5C2=CC(=O)OC2)OC(C)C1OC1OC(COC2OC(CO)C(O)C(O)C2O)C(O)C(O)C1O (stereo partly drawn) | 1.23 µM (active) |  |
| C[C@H](Nc1ncnc2nc[nH]c12)c1cc2cccc(Cl)c2c(=O)n1-c1ccccc1 |  | -90.1% |
| CC(C)(O)/C=C/C(=O)[C@](C)(O)[C@H]1[C@H](O)C[C@@]2(C)[C@@H]3CC=C4[C@@H](C[C@H](O[C@@H]5O[C@H](CO)[C@@H](O)[C@H](O)[C@H]5O)C(=O)C4(C)C)[C@]3(C)C(=O)C[C@]12C |  | -10.4% |
| CCOc1cc(C(C)(C)C)ccc1C1=N[C@@](C)(c2ccc(Cl)cc2)[C@@](C)(c2ccc(Cl)cc2)N1C(=O)N1CCN(CC(=O)N2CCOCC2)CC1 | 4.17 µM (active) |  |
| Cc1cc2c(F)c(Oc3ncnn4cc(OCC(C)OC(=O)C(C)N)c(C)c34)ccc2[nH]1 (stereo not drawn) | 6.51 µM (active) |  |
| C=CC(=O)Nc1cccc(Nc2nc(Nc3ccc(OCCOC)cc3)ncc2F)c1 | 8.2 µM (active) |  |
| COc1cc(C[C@H]2C(=O)OC[C@@H]2Cc2ccc(OC)c(OC)c2)ccc1O | 1.01 µM (active) |  |
| Cc1cc2c(cc1N1C(=O)c3cccc4c(CCCO)ccc(c34)C1=O)n(C)c(=O)n2C |  | -71.7% |
| CC(=O)C1=C(O)C=C2Oc3c(C(C)=O)c(O)c(C)c(O)c3[C@]2(C)C1=O |  | 0.521% |
| C=C(C)C(=O)O[C@H]1[C@H]2C(=C)C(=O)O[C@@H]2C[C@@H](C)[C@@H]2O[C@@H]2C(=O)[C@](C)(O)[C@@H]1OC(=O)C(=C)C | 2.52 µM (active) |  |
| Cc1nc(C#Cc2ccnc(Cl)c2)c(C)n1-c1ccc(F)cc1 | 7.31 µM (active) |  |
| C=C1C(=O)O[C@H]2C3=C(C)CCC[C@]3(C)C(=O)C[C@@H]12 | 5.8 µM (active) |  |
| O=C1NC(=O)C(c2cnc3ccccn23)=C1c1cn2c3c(cc(F)cc13)CN(C(=O)N1CCCCC1)CC2 | 0.295 µM (active) |  |
| COC(=O)C1=COC(O[C@@H]2O[C@H](CO[C@@H]3O[C@H](COC(=O)/C=C\c4ccc(O)cc4)[C@@H](O)[C@H](O)[C@H]3O)[C@@H](O)[C@H](O)[C@H]2O)C2C(CO)=CCC12 (stereo partly drawn) |  | -82.6% |
| CC1CCCC[C@H]2C(=O)C=C[C@H](O)[C@@H]2CC(=O)O1 (stereo partly drawn) | 1.64 µM (active) |  |
| COC1CC(O[C@H]2CC[C@]3(C)C4CC[C@]5(C)C(C6=CC(=O)OC6)=CCC56OC46CC[C@@H]3C2)OC(C)C1O[C@@H]1O[C@H](CO[C@@H]2O[C@H](CO)[C@@H](O)[C@H](O)[C@H]2O)[C@@H](O)[C@H](O)[C@H]1O (stereo partly drawn) | 1.74 µM (active) |  |
